The panel holds about 83,000 compounds, 20% with a hit somewhere; the sample as a whole holds those more often.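 How to read the values: 0–100, growth inhibition (40 = 60% inhibited); 0, no net growth; -100 to 0, cell death (-40 = 40% of starting cells died; -100 = all dead).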 Activity calls are given as the source filed them. How the source made its calls: active means growth percent below 10; inactive means the rest.
Key:
Experiment in all cases: NCI-60 one-dose screen, 48 h (100 = growth as untreated, 0 = no growth, -100 = all killed)
Settings in all cases: 10 µM unless noted
SR leukemia = test system: SR leukemia
RPMI-8226 leukemia = test system: RPMI-8226 leukemia
OVCAR-8 ovarian = test system: OVCAR-8 ovarian
OVCAR-4 ovarian = test system: OVCAR-4 ovarian
SK-OV-3 ovarian = test system: SK-OV-3 ovarian
IGROV1 ovarian = test system: IGROV1 ovarian
OVCAR-3 ovarian = test system: OVCAR-3 ovarian
HS 578T breast = test system: HS 578T breast
NCI/ADR-RES ovarian = test system: NCI/ADR-RES ovarian
T-47D breast = test system: T-47D breast
BT-549 breast = test system: BT-549 breast
MDA-MB-435 melanoma = test system: MDA-MB-435 melanoma
SW-620 colon = test system: SW-620 colon
MCF7 breast = test system: MCF7 breast
HCT-116 colon = test system: HCT-116 colon
HCC-2998 colon = test system: HCC-2998 colon
KM12 colon = test system: KM12 colon
OVCAR-5 ovarian = test system: OVCAR-5 ovarian

Measured: growth

COc1ccc(/C=C(\C#N)c2cc(OC)c3c(c2)OCO3)cc1
active: SR leukemia 1.82% | SK-OV-3 ovarian 8.7% | OVCAR-3 ovarian -42.7% | NCI/ADR-RES ovarian 7.74% | MDA-MB-435 melanoma -17.6% | HCT-116 colon 6.05% | KM12 colon 5.15%
inactive: RPMI-8226 leukemia 28.6% | OVCAR-8 ovarian 24.3% | OVCAR-4 ovarian 39% | IGROV1 ovarian 16.3% | HS 578T breast 28.5% | T-47D breast 62.3% | BT-549 breast 30.9% | SW-620 colon 24.4% | MCF7 breast 17.4% | HCC-2998 colon 15.7%

CCCOC(=O)n1cccc1
inactive: SR leukemia 114% | RPMI-8226 leukemia 110% | OVCAR-8 ovarian 108% | OVCAR-4 ovarian 91.7% | SK-OV-3 ovarian 101% | OVCAR-3 ovarian 106% | HS 578T breast 105% | NCI/ADR-RES ovarian 102% | BT-549 breast 103% | MDA-MB-435 melanoma 110% | SW-620 colon 102% | MCF7 breast 95% | HCT-116 colon 103% | HCC-2998 colon 104% | KM12 colon 99.7%

COc1cc(C2C3=C(COC3=O)Nc3cc4c(cc32)OCO4)cc2c1OCO2 (stereo not given)
active: SR leukemia -0.432% | OVCAR-3 ovarian -45.3% | NCI/ADR-RES ovarian 9.84% | MDA-MB-435 melanoma -20.4% | HCT-116 colon 6.83% | HCC-2998 colon 8.39% | KM12 colon 1.28%
inactive: RPMI-8226 leukemia 21.9% | OVCAR-8 ovarian 14.3% | OVCAR-4 ovarian 51.9% | SK-OV-3 ovarian 12.8% | IGROV1 ovarian 23.6% | HS 578T breast 14.6% | T-47D breast 51.9% | BT-549 breast 25.4% | SW-620 colon 17.1% | MCF7 breast 13.9%

CCOC(=O)CN1/C(=N/c2sc3c(c2C(=O)OCC)CCN(C(=O)OCC)C3)SC(=O)/C1=C\C(=O)OC
active: RPMI-8226 leukemia -28.8%
inactive: SR leukemia 29.8% | OVCAR-5 ovarian 89.9% | OVCAR-4 ovarian 86.8% | SK-OV-3 ovarian 111% | IGROV1 ovarian 92.1% | OVCAR-3 ovarian 92.1% | HS 578T breast 82.7% | NCI/ADR-RES ovarian 87% | T-47D breast 30.8% | BT-549 breast 89.4% | MDA-MB-435 melanoma 99.7% | SW-620 colon 71.6% | MCF7 breast 49.3% | HCT-116 colon 71.6% | HCC-2998 colon 94.4% | KM12 colon 97.4%

Cc1nn(-c2ccc([N+](=O)[O-])cc2)c2ncnc(NCCc3ccccc3)c12
inactive: SR leukemia 62.3% | RPMI-8226 leukemia 96.9% | OVCAR-5 ovarian 101% | OVCAR-4 ovarian 109% | SK-OV-3 ovarian 101% | IGROV1 ovarian 99.2% | OVCAR-3 ovarian 112% | HS 578T breast 101% | NCI/ADR-RES ovarian 102% | T-47D breast 93% | BT-549 breast 114% | MDA-MB-435 melanoma 94.9% | SW-620 colon 99.4% | MCF7 breast 93.1% | HCT-116 colon 92.5% | HCC-2998 colon 101% | KM12 colon 96.1%

COc1c2occc2c(OC)c2c(=O)c(-c3cc(-c4ccc(F)cc4)c(C#N)c(N)n3)c(C)oc12
inactive: SR leukemia 15.5% | RPMI-8226 leukemia 27.3% | OVCAR-5 ovarian 91.9% | OVCAR-4 ovarian 19.4% | SK-OV-3 ovarian 56.5% | IGROV1 ovarian 21.3% | OVCAR-3 ovarian 15.2% | HS 578T breast 43.7% | NCI/ADR-RES ovarian 68.2% | T-47D breast 30.7% | BT-549 breast 63.7% | MDA-MB-435 melanoma 63.1% | SW-620 colon 42.3% | MCF7 breast 13.4% | HCC-2998 colon 69.3% | KM12 colon 46.2%
active: HCT-116 colon 9.9%

CCO/C=N/C1=C(C#N)C(c2ccc(Cl)cc2)c2c(c3ccc(C)cc3[nH]c2=O)O1 (stereo not given)
inactive: SR leukemia 86.7% | OVCAR-8 ovarian 89.7% | OVCAR-5 ovarian 83.1% | OVCAR-4 ovarian 85% | SK-OV-3 ovarian 85.7% | IGROV1 ovarian 68.4% | OVCAR-3 ovarian 103% | HS 578T breast 48.8% | NCI/ADR-RES ovarian 96.1% | T-47D breast 78.4% | BT-549 breast 86.7% | MDA-MB-435 melanoma 90.7% | SW-620 colon 84.6% | MCF7 breast 78.7% | HCT-116 colon 82.4% | HCC-2998 colon 99.5% | KM12 colon 97.1%

O=C(/C=C\c1cccc([N+](=O)[O-])c1)/C=C/c1cccc([N+](=O)[O-])c1
inactive: SR leukemia 44.2% | OVCAR-5 ovarian 90.1% | OVCAR-4 ovarian 95.5% | SK-OV-3 ovarian 95.5% | IGROV1 ovarian 52.2% | OVCAR-3 ovarian 67.5% | HS 578T breast 90.6% | NCI/ADR-RES ovarian 91.7% | T-47D breast 97.9% | BT-549 breast 88.9% | MDA-MB-435 melanoma 36.7% | SW-620 colon 18.9% | MCF7 breast 19% | HCC-2998 colon 97%
active: RPMI-8226 leukemia -6.63% | HCT-116 colon -31.2% | KM12 colon -7.25%

COc1cc(-c2nc(N=Nc3c(O)[nH]c4ccc(Br)cc34)[nH]c(=O)c2C#N)cc(OC)c1OC
inactive: SR leukemia 88.2% | RPMI-8226 leukemia 98.2% | OVCAR-5 ovarian 101% | OVCAR-4 ovarian 101% | SK-OV-3 ovarian 108% | IGROV1 ovarian 101% | OVCAR-3 ovarian 102% | HS 578T breast 93.8% | NCI/ADR-RES ovarian 102% | T-47D breast 90.6% | BT-549 breast 105% | MDA-MB-435 melanoma 102% | SW-620 colon 93.4% | HCT-116 colon 99.2% | HCC-2998 colon 117% | KM12 colon 100%

COc1ccc(C(=O)N2NC(=O)/C(=C/c3cn(-c4ccccc4)nc3-c3ccccc3)N=C2c2ccccc2)cc1
inactive: SR leukemia 99.9% | RPMI-8226 leukemia 102% | OVCAR-5 ovarian 111% | OVCAR-4 ovarian 101% | SK-OV-3 ovarian 107% | IGROV1 ovarian 98.6% | OVCAR-3 ovarian 115% | HS 578T breast 97.3% | NCI/ADR-RES ovarian 106% | T-47D breast 97.6% | BT-549 breast 106% | MDA-MB-435 melanoma 92.2% | SW-620 colon 109% | MCF7 breast 98.9% | HCT-116 colon 95.2% | HCC-2998 colon 107% | KM12 colon 99.1%

Cc1ccc(S(=O)(=O)NCCNc2nccc(-c3c(-c4cccc(N)c4)nc4sccn34)n2)cc1
inactive: SR leukemia 95.9% | OVCAR-8 ovarian 91.4% | OVCAR-5 ovarian 123% | OVCAR-4 ovarian 58.8% | SK-OV-3 ovarian 103% | IGROV1 ovarian 86.6% | OVCAR-3 ovarian 87.4% | HS 578T breast 99.5% | NCI/ADR-RES ovarian 90.8% | T-47D breast 51.7% | BT-549 breast 87.5% | MDA-MB-435 melanoma 93.5% | SW-620 colon 123% | MCF7 breast 83.4% | HCT-116 colon 99.2% | HCC-2998 colon 132% | KM12 colon 92.2%

CCCCCCCCCCCCNC(=O)[C@H]1CSC(c2ccsc2)N1 (stereo not given in full)
active: SR leukemia -44% | OVCAR-8 ovarian -49.4% | OVCAR-5 ovarian -83.2% | OVCAR-4 ovarian -84.6% | SK-OV-3 ovarian -93.8% | IGROV1 ovarian -66.7% | OVCAR-3 ovarian -86.8% | HS 578T breast -56.5% | NCI/ADR-RES ovarian -61.5% | T-47D breast -41.2% | BT-549 breast -67.6% | MDA-MB-435 melanoma -98.1% | SW-620 colon -75.9% | MCF7 breast -67.5% | HCT-116 colon -48.3% | KM12 colon -92.7%
inactive: HCC-2998 colon 11%

O=C1Nc2ccc3c(c2/C1=C\c1cc2c(cc1Br)OCO2)OCO3
active: OVCAR-4 ovarian -45.5% | SK-OV-3 ovarian 2.7% | IGROV1 ovarian -7.11% | HS 578T breast -14.5% | NCI/ADR-RES ovarian 1.49% | SW-620 colon 7.57% | MCF7 breast 4.51% | HCT-116 colon -2.7% | KM12 colon -6.85%
inactive: SR leukemia 29.3% | RPMI-8226 leukemia 14.4% | OVCAR-5 ovarian 65.2% | BT-549 breast 27.8% | HCC-2998 colon 43.6%

Source: PubChem BioAssay (NCI)
